Records with an inconclusive call do not appear. Active and inactive are the calls of the source. Calls come from the whole dose curve; as a rule, active = well fitted curve in either direction with a large enough effect; inconclusive = small, poorly fitted or top-dose-only effect; inactive = no such curve, though single readings can be large or run the other way.
These compounds were tested against Lysosomal alpha-glucosidase (Homo sapiens) (UniProt P10253) (assay: Confirmation of Inhibitors and Activators of Human alpha-Glucosidase From Spleen Homogenate). Settings: alpha-glucosidase enzyme activity; series mostly up to 60.5 µM; activity change, both directions: at the top concentration.
In short: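 Compounds titrated against spleen-homogenate alpha-glucosidase, pH 5.0, 1 mM 4-MU-glucoside substrate, 37 C for 40 min. Fluorescence after pH 10 stop, normalised to no-enzyme and enzyme controls; Hill-equation AC50.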
Potency is the fitted concentration of half-maximal effect.
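Throughout, for Potency: fluorescence of 4-methylumbelliferone released from a fluorogenic glucopyranoside substrate at pH 5.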
Throughout, for activity change, both directions: 0% is about no effect.

| Compound | activity change, both directions | Potency |
| --- | --- | --- |
| COc1cc(=O)[nH]c(=O)n1CC(=O)c1ccccc1 | 1.27% [at 31.5 µM] (inactive) | – |
| COC(=O)CSc1ccc(C#N)c(SCC(=O)OC)c1 | 4.51% [at 31.5 µM] (inactive) | – |
| COc1cc(NC(=O)CN2CCN(c3ccccc3F)CC2)c(C)cc1[N+](=O)[O-] | 7.53% [at 31.5 µM] (inactive) | – |
| Cc1sc(-c2cc3ccccc3oc2=O)nc1-c1ccccc1 | 26.5% (inactive) | – |
| COc1cccc2cc(-c3nc4c(s3)CCc3ccccc3-4)c(=O)oc12 | 5.55% (inactive) | – |
| Cc1ccc2nc(-c3ccccc3N)[nH]c2c1 | 24.5% (inactive) | – |
| O=S(=O)(c1cccc(Br)c1)N1CCOCC1 | -8.22% (inactive) | – |
| O=C(Nc1ccccc1)C1CCN(S(=O)(=O)c2ccccc2)CC1 | 0.601% (inactive) | – |
| CCCN1CNc2c(c(=O)[nH]c(=S)n2CCc2cccc(C)c2)C1 | – | 35.5 µM (active) |
| CC(C)NCC(O)COc1cccc2[nH]ccc12 (stereo unspecified) | 1.09% (inactive) | – |
| O=C(NCCCN1CCOCC1)c1cccs1 | 2.54% [at 31.5 µM] (inactive) | – |
| N#C/C(=C\c1c(N2CCCCC2)nc2ccccn2c1=O)C(=O)NC1CCS(=O)(=O)C1 (stereo unspecified) | – | 14.1 µM (active) |
| O=S(=O)(c1ccc(O)cc1)N1CCOCC1 | -3.67% (inactive) | – |
| C[C@H](NC(=O)/C(C#N)=C/c1ccc(O)c(O)c1)c1ccccc1 | 3.9% (inactive) | – |
| Cc1ccc(S(=O)(=O)N2CCN(C(=O)N(c3ccccc3)c3ccccc3)CC2)cc1 | – | inactive |
| Nc1ccccc1S(=O)(=O)N1CCOCC1 | 3.59% (inactive) | – |
| CCCN1CNc2c(c(=O)[nH]c(=S)n2CCc2ccc(OC)cc2OC)C1 | – | 15.8 µM (active) |
| CCN(CC)S(=O)(=O)c1ccc2c(c1)-c1cc(S(=O)(=O)N(CC)CC)ccc1C2=NNC(N)=S | -5.38% (inactive) | – |

| Compound | activity change, both directions | Potency |
| --- | --- | --- |
| COC(=O)c1ccccc1S(=O)(=O)N1CCOCC1 | -14% (inactive) | – |
| CN1CC=C2C(C#N)=C(N)C(C#N)(C#N)[C@H](c3cccc(Cl)c3)C2C1 (stereo partly specified) | 3.84% [at 31.5 µM] (inactive) | – |
| Nc1ccccc1N=Cc1ccc(-c2cccc(Cl)c2)o1 | 17.3% (inactive) | – |
| CCc1ccc(N=CC23c4ccccc4C(c4ccccc42)C2C(=O)N(c4ccc(OC)cc4)C(=O)C23)cc1 (stereo unspecified) | 2.73% [at 31.5 µM] (inactive) | – |
| COc1ccc(C(=O)NC2(C(F)(F)F)C(=O)Nc3c2c(=O)[nH]c(=O)n3CCc2ccc(OC)c(OC)c2)cc1 (stereo unspecified) | -0.6% [at 31.5 µM] (inactive) | – |
| CC(=O)c1ccc(N2CCN(S(=O)(=O)c3ccc4[nH]c(=O)oc4c3)CC2)cc1 | -0.981% (inactive) | – |
| C=CCSc1nc(-c2ccc3c(c2)OCO3)cc(C(F)(F)F)c1C#N | 40.6% (inactive) | – |
| Cc1csc(-c2cc3ccccc3oc2=O)n1 | – | 31.6 µM (active) |
| O=NOc1ccc(/C=C/c2nccc3c2[nH]c2ccccc23)cc1 | -0.201% (inactive) | – |
| CCCN1CNc2c(c(=O)[nH]c(=S)n2CCc2cccc(OC)c2)C1 | – | 15.8 µM (active) |
| O=C1Cc2cc(S(=O)(=O)N3CCN(c4ccc([N+](=O)[O-])cc4)CC3)ccc2N1 | – | 3.66 µM [inhibitor] (active) |
| COc1cc(/C=C/c2ccc3ccccc3n2)cc(OC)c1O | 2.21% (inactive) | – |
| COc1ccc(CCn2c(=S)[nH]c(=O)c3c(C)cc(C)nc32)cc1OC | -3.35% (inactive) | – |
| Clc1ncc(C#Cc2ccccc2)c2ncncc12 | 3.9% (inactive) | – |
| CCCCn1c(N)c(NCC)c(=O)[nH]c1=O | -2.81% [at 31.5 µM] (inactive) | – |
| CCOC(=O)c1cc2c(=O)n3cccc(C)c3nc2n(CCCOC)c1=NC(=O)c1cccnc1 | 7.03% [at 31.5 µM] (inactive) | – |
| CCc1sc(-c2cc3ccc(O)cc3oc2=O)nc1-c1ccccc1 | -3.17% (inactive) | – |
| Cc1ccc2c(c1)c1ncnc(N3CCC4(CC3)OCCO4)c1n2C | 8.53% [at 31.5 µM] (inactive) | – |

Reference: PubChem BioAssay AID2113 (National Center for Advancing Translational Sciences (NCATS), 2009)
